“And” between values parts separate entries of the source, which are not always exact repeats. Equal entries are not always repeated. Inconclusive results are not listed. A number with no mark means an inactive call. The source made the active and inactive calls. The call rests on the fitted dose curve; in most records, active means well fitted curve in the direction sought with a large enough effect; inconclusive means small, poorly fitted or top-dose-only effect, or another doubt; inactive means no such curve, though single readings can be large or run the other way.
experiment: qHTS Assay for Identifying Gametocytocidal Compounds (AID 743244);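 on max response: actives lower the fluorescent signal which means gametocytes are killed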; conditions: P. falciparum 3D7 stage III-V gametocytes, alamarBlue, 72 h; max response: hits give low values
Source text: Malaria cases and deaths have dropped 50% in 29 countries since 2000 due to the combined effects of long-lasting insecticidal bednets, indoor residual spraying, and artemisinin-based combination therapies (ACTs). This success has raised hopes for malaria eradication and consequently stimulated interest in developing new reagents that block gametocyte transmission such as novel and safe gametocytocidal drugs. However, previous drug development efforts have focused primarily on the asexual parasites that cause symptoms, but not malaria transmission. Consequently, patients can remain infectious for weeks after the clearance of asexual parasites and clinical symptoms. To be transmitted from person to person via a mosquito, the parasites must switch from asexual to sexual development and produce male and female gametocytes. Malaria gametocytes consist of five stages (I, II, III, IV and V). The late stage gametocytes (III, IV and V) are difficult to be cultured in vitro and the long lifespan of mature gametocytes allows them being transmitted from host to mosquitoes unless they are completely eliminated by gametocytocidal agents. To identify gametocytocidal compounds which are capable of killing late stage P. falciparum gametocytes, a high throughput gametocyte viability assay was employed. This assay uses oxidoreduction indicator, alamarBlue, as a general measure of metabolic activity of gametocytes. Within live cells, the nonfluorescent resazurin is reduced to resorufin, a bright red fluorescence dye. Fluorescence decreases upon treatment of gametocytocidal compounds. P. falciparum gametocyte (3D7 strain) was used in this study.
The 1536-well gametocycidal viability assay was based on the previous method of Tanaka et al. Stage III-V gametocytes were tested against three compound libraries, including 4265 compounds from NCGC pharmaceutical collection, 400 from Malaria Box library, and 550 from an internal collection of kinase inhibitors. Briefly, 2.5 ul/well incomplete medium was dispensed into each well of 1,536-well plates using the Multidrop Combi followed by 23 nl compound transferring using the NX-TR Pintool (WAKO Scientific Solutions, San Diego, CA). Then, 2.5 ul/well of gametocytes was dispensed with a seeding density of 20,000 cells/well using the Multidrop Combi. The assay plates were incubated for 72 h at 37C with 5% CO2. After addition of 5 ul/well of 2X AlamarBlue dye (Life Technologies, cat. no. DAL1100), the plates were incubated for 24 h at 37C with 5% CO2 and then were read in a fluorescence detection mode (Ex = 525 nm, Em = 598 nm) on a ViewLux plate reader (PerkinElmer).
On the % scale 0 is the no-effect control and ±100 the full control effect; potency means the concentration at half of the fitted maximal effect.

Compound	max response	Potency
O=C(CS(=O)Cc1ccco1)NC/C=C\COc1cc(CN2CCCCC2)ccn1 (stereo not given)	9.57%	
CCCCCCCCCCCCCC[N+](C)(C)C		14.1 µM (active)
CC(C)C[C@H](NC(=O)CNC(=O)[C@H](Cc1ccc(O)cc1)NC(=O)[C@H](CO)NC(=O)[C@H](Cc1c[nH]c2ccccc12)NC(=O)[C@H](Cc1cnc[nH]1)NC(=O)[C@@H]1CCC(=O)N1)C(=O)N[C@@H](CCCN=C(N)N)C(=O)N1CCC[C@H]1C(=O)NCC(N)=O (stereo in doubt)	-1.4%	
O=C1OC2(c3ccccc31)c1cc(I)c(O)c(I)c1Oc1c2cc(I)c(O)c1I	-3.42%	
COc1cc(C(=O)OC(COCCC(C)C)CN2CCOCC2)cc(OC)c1OC (stereo not given)	4.25%	
CO[C@]1(NC(=O)CSC(F)F)C(=O)N2C(C(=O)O)=C(CSc3nnnn3CCO)CO[C@H]21	19.9%	
NC(N)=NCCCCN=C(N)N	2.24% and 15.3%	
CCOC(=O)OCC/C(SC(=O)OCC)=C(\C)N(C=O)Cc1cnc(C)nc1N	11.2%	
O=C1[C@@H]2[C@H]3CC[C@H](C3)[C@@H]2C(=O)N1CCCCN1CCN(c2ncccn2)CC1	4.19%	
O=C(CO)[C@@H](O)[C@H](O)[C@@H](O)CO	-0.255%	
CCCCC(CC)COC(=O)c1ccccc1C(=O)O (stereo not given)	-17.7%	
O=C(O)Cc1ccccc1Oc1ccc(Cl)cc1Cl	10.5%	
CC(=O)[C@H]1CC[C@H]2[C@@H]3C=CC4=CC(=O)CC[C@@]4(C)[C@@H]3CC[C@]12C	-3.42%	
O=C1CC2(CCCC2)CC(=O)N1CCNCC1COc2ccccc2O1 (stereo not given)	2.39%	
Cc1cc(OCCOCC[N+](C)(C)Cc2ccccc2)ccc1C(C)(C)CC(C)(C)C		7.08 µM (active)
O=[N+]([O-])c1ccc(O)c2ncccc12		8.91 µM (active)
CC(=O)Nc1ccn(C2COC(COC(=O)c3ccccc3)O2)c(=O)n1 (stereo not given)	-5.34%	
Nc1nnnn1-c1ccccc1	2.05%	
CN(CC1(C)CCCO1)S(=O)(=O)c1ccc(Cl)c(S(N)(=O)=O)c1 (stereo not given)	-10.7%	
C[C@@H](O[C@H]1OCCN(Cc2n[nH]c(=O)[nH]2)[C@H]1c1ccc(F)cc1)c1cc(C(F)(F)F)cc(C(F)(F)F)c1	16.6%	

Compound	max response	Potency
O=C(OCC(COC(=O)c1cccnc1)(COC(=O)c1cccnc1)COC(=O)c1cccnc1)c1cccnc1	13.3%	
Cc1ccc(/C=N/n2c(-c3ccccc3)csc2=S)cc1	-23%	
CC(=O)Nc1c(I)c(NC(C)=O)c(I)c(C(=O)O)c1I	-5.52%	
OCCc1ccccc1	0.746%	
O=C(O)Cc1ccc(OCCNC[C@H](O)c2ccccc2)cc1	-2.47%	
C[C@H](CN1CCCC1)C(=O)c1ccc(C(F)(F)F)cc1	15.3%	
CCCc1c2oc(C(=O)O)cc(=O)c2cc2c(=O)cc(C(=O)O)n(CC)c12	-6.99%	
c1ccc2occc2c1	-7.52%	
CCCC(=O)O[C@]1(C(=O)CCl)[C@@H](C)C[C@H]2[C@@H]3CCC4=CC(=O)C=C[C@]4(C)[C@@]3(F)C(=O)C[C@@]21C	13.2%	
COC(=O)C1=CO[C@@H](O)[C@@H]2C(CO)=CC[C@H]12	18%	
Brc1ccccc1-c1ccccc1	-19.3%	
CCCCNc1ccc(C(=O)OCCN(CC)CC)cc1	-4.4%	
O=C1NC(c2cccc([N+](=O)[O-])c2)=CCN1c1ccccc1O	21.2%	
O=S(=O)(O)c1ccc2nc(-c3ccccc3)[nH]c2c1	9.66%	
CCCC(=O)O[C@]1(C(=O)COC(=O)CC)CC[C@H]2[C@@H]3CCC4=CC(=O)CC[C@]4(C)[C@H]3[C@@H](O)C[C@@]21C	31.6%	
CCO[C@H](Cc1ccc(OCCc2ccc(OS(C)(=O)=O)cc2)cc1)C(=O)O	6.84%	
CN(C)C(=O)CNC(=O)Cc1ccccc1	15%	
Cc1ccc(O)cc1	-13.3% and 9.92%	
Cc1ncc(CO)c(CO)c1O	-15.9%	
CN1C(=O)c2ccccc2C1=O	10.3%	

— PubChem BioAssay (NCATS)
